# Experimental data reported in the supplement of paper PMC8728848.
# The full list was thinned out, with the strongest signals kept by preference.
# Key:
# Test in all cases: glycan array binding signal (z-score within array); higher = stronger binding
# Conditions in all cases: glycan notation: IUPAC condensed, linker removed
# Fuc(a1-2)Gal(b1-3)GalNAc = target: Fuc(a1-2)Gal(b1-3)GalNAc
# Procedure, shortened: (§1)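 The Consortium for Functional Glycomics database supplied 3228 glycan arrays, of which those lacking an available protein sequence were dropped. The binding signal, a within-array Z-score, was averaged across arrays of the same protein sequence and across linkers. Negative scores can be read as non-binding.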
# [1] = target: Fuc(a1-2)Gal(b1-3)GlcNAc(b1-3)[Fuc(a1-2)Gal(b1-3)GlcNAc(b1-6)]GalNAc
# Procedure, shortened: as §1
# [2] = target: Fuc(a1-2)[Gal(a1-3)]Gal(b1-3)GlcNAc(b1-6)GalNAc
# Procedure, shortened: as §1
# [3] = target: Fuc(a1-2)[Gal(a1-3)]Gal(b1-4)[Fuc(a1-3)]GlcNAc(b1-3)GalNAc
# Procedure, shortened: as §1
# [4] = target: Fuc(a1-3)[Gal(b1-4)]GlcNAc
# Procedure, shortened: as §1
# [5] = target: Fuc(a1-3)[Gal(b1-4)]GlcNAc(b1-6)GalNAc
# Procedure, shortened: as §1
# [6] = target: Fuc(a1-3)[Gal(b1-4)]GlcNAc(b1-6)[Gal(b1-3)GlcNAc(b1-3)]Gal(b1-4)Glc
# Procedure, shortened: as §1
# [7] = target: Fuc(a1-3)[Gal3S(b1-4)]GlcNAc6S
# Procedure, shortened: as §1
# Gal(a1-3)Gal(b1-4)Glc = target: Gal(a1-3)Gal(b1-4)Glc
# Procedure, shortened: as §1
# [8] = target: Gal(b1-3)GalNAc(b1-3)Gal(a1-4)Gal(b1-4)Glc
# Procedure, shortened: as §1
# [9] = target: Gal(b1-3)[GlcNAc(b1-6)]GalNAc
# Procedure, shortened: as §1
# [10] = target: Gal(b1-4)GlcNAc(b1-2)Man(a1-3)[GlcNAc(b1-4)][Gal(b1-4)GlcNAc(b1-2)Man(a1-6)]Man(b1-4)GlcNAc(b1-4)GlcNAc
# Procedure, shortened: as §1
# [11] = target: Gal(b1-4)GlcNAc(b1-2)[Gal(b1-4)GlcNAc(b1-6)]Man(a1-6)[Gal(b1-4)GlcNAc(b1-2)Man(a1-3)]Man(b1-4)GlcNAc(b1-4)GlcNAc
# Procedure, shortened: as §1
# [12] = target: Gal(b1-4)GlcNAc(b1-2)[Gal(b1-4)GlcNAc(b1-6)]Man(a1-6)[GlcNAc(b1-4)][Gal(b1-4)GlcNAc(b1-2)[Gal(b1-4)GlcNAc(b1-4)]Man(a1-3)]Man(b1-4)GlcNAc(b1-4)[Fuc(a1-6)]GlcNAc
# Procedure, shortened: as §1
# [13] = target: Gal(b1-4)GlcNAc(b1-3)Gal(b1-4)GlcNAc(b1-2)Man(a1-3)[Gal(b1-4)GlcNAc(b1-3)Gal(b1-4)GlcNAc(b1-2)Man(a1-6)]Man(b1-4)GlcNAc(b1-4)[Fuc(a1-6)]GlcNAc
# Procedure, shortened: as §1
# [14] = target: Gal(b1-4)GlcNAc(b1-3)Gal(b1-4)GlcNAc(b1-2)[Gal(b1-4)GlcNAc(b1-3)Gal(b1-4)GlcNAc(b1-6)]Man(a1-6)[Gal(b1-4)GlcNAc(b1-3)Gal(b1-4)GlcNAc(b1-2)Man(a1-3)]Man(b1-4)GlcNAc(b1-4)[Fuc(a1-6)]GlcNAc
# Procedure, shortened: as §1
# [15] = target: Gal(b1-4)GlcNAc(b1-3)Gal(b1-4)GlcNAc(b1-3)Gal(b1-4)GlcNAc(b1-2)Man(a1-3)[Gal(b1-4)GlcNAc(b1-3)Gal(b1-4)GlcNAc(b1-3)Gal(b1-4)GlcNAc(b1-2)Man(a1-6)]Man(b1-4)GlcNAc(b1-4)GlcNAc
# Procedure, shortened: as §1
# [16] = target: Gal(b1-4)GlcNAc(b1-3)Gal(b1-4)GlcNAc(b1-3)Gal(b1-4)GlcNAc(b1-2)[Gal(b1-4)GlcNAc(b1-3)Gal(b1-4)GlcNAc(b1-3)Gal(b1-4)GlcNAc(b1-6)]Man(a1-6)[Gal(b1-4)GlcNAc(b1-3)Gal(b1-4)GlcNAc(b1-3)Gal(b1-4)GlcNAc(b1-2)Man(a1-3)]Man(b1-4)GlcNAc(b1-4)[Fuc(a1-6)]GlcNAc
# Procedure, shortened: as §1
# [17] = target: Gal(b1-4)GlcNAc(b1-3)Gal(b1-4)GlcNAc(b1-3)Gal(b1-4)GlcNAc(b1-3)Gal(b1-4)GlcNAc(b1-2)Man(a1-3)[Gal(b1-4)GlcNAc(b1-3)Gal(b1-4)GlcNAc(b1-3)Gal(b1-4)GlcNAc(b1-3)Gal(b1-4)GlcNAc(b1-2)Man(a1-6)]Man(b1-4)GlcNAc(b1-4)[Fuc(a1-6)]GlcNAc
# Procedure, shortened: as §1
# Gal3S6S(b1-4)GlcNAc6S = target: Gal3S6S(b1-4)GlcNAc6S
# Procedure, shortened: as §1
# [18] = target: GalNAc(a1-3)GalNAc(b1-3)Gal(a1-4)Gal(b1-4)GlcNAc
# Procedure, shortened: as §1
# GalNAc(b1-4)Gal(b1-4)Glc = target: GalNAc(b1-4)Gal(b1-4)Glc
# Procedure, shortened: as §1
# GalNAc(b1-6)GalNAc = target: GalNAc(b1-6)GalNAc
# Procedure, shortened: as §1
# [19] = target: GlcNAc(a1-4)Gal(b1-4)GlcNAc(b1-3)Gal(b1-4)GlcNAc
# Procedure, shortened: as §1
# [20] = target: GlcNAc(a1-4)Gal(b1-4)GlcNAc(b1-3)Gal(b1-4)[Fuc(a1-3)]GlcNAc(b1-3)Gal(b1-4)[Fuc(a1-3)]GlcNAc
# Procedure, shortened: as §1
# [21] = target: GlcNAc(b1-3)Gal(b1-4)GlcNAc(b1-2)Man(a1-3)[GlcNAc(b1-3)Gal(b1-4)GlcNAc(b1-2)Man(a1-6)]Man(b1-4)GlcNAc(b1-4)GlcNAc
# Procedure, shortened: as §1
# [22] = target: GlcNAc(b1-3)Gal(b1-4)GlcNAc(b1-3)Gal(b1-4)GlcNAc(b1-2)Man(a1-3)[GlcNAc(b1-3)Gal(b1-4)GlcNAc(b1-3)Gal(b1-4)GlcNAc(b1-2)Man(a1-6)]Man(b1-4)GlcNAc(b1-4)GlcNAc
# Procedure, shortened: as §1
# [23] = target: GlcNAc(b1-3)Gal(b1-4)GlcNAc(b1-3)Gal(b1-4)GlcNAc(b1-2)[GlcNAc(b1-3)Gal(b1-4)GlcNAc(b1-3)Gal(b1-4)GlcNAc(b1-6)]Man(a1-6)[GlcNAc(b1-3)Gal(b1-4)GlcNAc(b1-3)Gal(b1-4)GlcNAc(b1-2)Man(a1-3)]Man(b1-4)GlcNAc(b1-4)[Fuc(a1-6)]GlcNAc
# Procedure, shortened: as §1
# [24] = target: GlcNAc(b1-3)Gal(b1-4)GlcNAc(b1-3)Gal(b1-4)GlcNAc(b1-3)Gal(b1-4)GlcNAc(b1-2)Man(a1-3)[GlcNAc(b1-3)Gal(b1-4)GlcNAc(b1-3)Gal(b1-4)GlcNAc(b1-3)Gal(b1-4)GlcNAc(b1-2)Man(a1-6)]Man(b1-4)GlcNAc(b1-4)GlcNAc
# Procedure, shortened: as §1
# [25] = target: GlcNAc(b1-3)Gal(b1-4)GlcNAc(b1-3)Gal(b1-4)GlcNAc(b1-3)Gal(b1-4)GlcNAc(b1-2)Man(a1-3)[GlcNAc(b1-3)Gal(b1-4)GlcNAc(b1-3)Gal(b1-4)GlcNAc(b1-3)Gal(b1-4)GlcNAc(b1-2)Man(a1-6)]Man(b1-4)GlcNAc(b1-4)[Fuc(a1-6)]GlcNAc
# Procedure, shortened: as §1
binder,measurement,setting,value
BIp1-His (Cryptococcus neoformans) (protein) MFTKIFVALFAATAVLSAPVESAEKRITHTGRATFYSPSVGIGACGWQNTDEELVVALNAPQYALNADHNCGQSVRITNEQNGNQEIAKVVDLCPGCNDGDLDMSPALFGALNNNDFDQGVFPISWNFLPRDDTSSSN,glycan array binding signal (z-score),Fuc(a1-2)Gal(b1-3)GalNAc,-0.387
same,glycan array binding signal (z-score),[1],-0.401
same,glycan array binding signal (z-score),[2],-0.487
same,glycan array binding signal (z-score),[3],0.249
same,glycan array binding signal (z-score),[4],0.066
same,glycan array binding signal (z-score),[5],-0.576
same,glycan array binding signal (z-score),[6],-0.013
same,glycan array binding signal (z-score),[7],-0.121
same,glycan array binding signal (z-score),Gal(a1-3)Gal(b1-4)Glc,-0.171
same,glycan array binding signal (z-score),[8],0.446
same,glycan array binding signal (z-score),[9],0.127
same,glycan array binding signal (z-score),[10],-0.105
same,glycan array binding signal (z-score),[11],0.266
same,glycan array binding signal (z-score),[12],-0.02
same,glycan array binding signal (z-score),[13],2.12
same,glycan array binding signal (z-score),[14],0.623
same,glycan array binding signal (z-score),[15],1.97
same,glycan array binding signal (z-score),[16],3.26
same,glycan array binding signal (z-score),[17],2.08
same,glycan array binding signal (z-score),Gal3S6S(b1-4)GlcNAc6S,1.12
same,glycan array binding signal (z-score),[18],-0.181
same,glycan array binding signal (z-score),GalNAc(b1-4)Gal(b1-4)Glc,0.482
same,glycan array binding signal (z-score),GalNAc(b1-6)GalNAc,-0.887
same,glycan array binding signal (z-score),[19],-0.297
same,glycan array binding signal (z-score),[20],2.19
same,glycan array binding signal (z-score),[21],-0.301
same,glycan array binding signal (z-score),[22],1.87
same,glycan array binding signal (z-score),[23],2.23
same,glycan array binding signal (z-score),[24],2.51
same,glycan array binding signal (z-score),[25],3.44
